Of roughly 7,900 targets only a part is listed; those with a hit were picked by preference. About 0.6% of all pairs of compound and target were hits.
Key:
Assay in all cases: log2 fold change, soluble protein after heating vs DMSO (PISA); higher = thermal stabilisation; K562 cells, 10 uM, 30 min; active = over 0.2 and 3.5 SD of the protein, either way, in both replicates (recomputed)
[1] = compound: CC[C@@H]1C(=O)N(C)c2cnc(Nc3ccc(C(=O)NC4CCN(C)CC4)cc3OC)nc2N1C1CCCC1
Summary of the method: (§1)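 K562 cells at 2×10^6 cells/mL were treated for 30 min with 10 μM compound, and aliquots were heated for 3 min over 48°C-58°C before pooling. Extraction used PBS with 0.5% NP-40 at 4°C, and soluble protein was the supernatant after 21,000xg for 90 min, measured by TMTpro 16plex LC-MS/MS with channel sums equalised. Thermal stability values, relative to control samples and from duplicates, are log2 fold changes.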

volasertib = compound: CC[C@@H]1C(=O)N(C)c2cnc(Nc3ccc(C(=O)N[C@H]4CC[C@H](N5CCN(CC6CC6)CC5)CC4)cc3OC)nc2N1C(C)C [volasertib]
Summary of the method: as §1

[2] = compound: CC[C@H](C)N1C=C(C2=C(C=C(C=C21)C3=CN=C(C=C3)N4CCNCC4)C(=O)NCC5=C(C=C(NC5=O)C)C)C
Summary of the method: as §1

epoxomicin = compound: CC[C@H](C)[C@@H](C(=O)N[C@@H]([C@@H](C)O)C(=O)N[C@@H](CC(C)C)C(=O)[C@]1(CO1)C)NC(=O)[C@H]([C@@H](C)CC)N(C)C(=O)C [epoxomicin]
Summary of the method: as §1

[3] = compound: CCn1c(C(=O)N(C2CC2)C2CC2)cc2c3c(ncn3C)c(Nc3cc(C)n(C)n3)nc21
Summary of the method: as §1

[4] = compound: CCn1cc(-c2ccnc3[nH]c(-c4cccc(CN(C)C)c4)cc23)c(-c2ccc(NC(=O)N(C)C)cc2)n1
Summary of the method: as §1

[5] = compound: CN(C)CC(=O)Nc1ccc2[nH]c(=O)c3ccccc3c2c1
Summary of the method: as §1

rosiglitazone = compound: CN(CCOC1=CC=C(C=C1)C[C@H]2C(=O)NC(=O)S2)C3=CC=CC=N3 (racemic) [rosiglitazone]
Summary of the method: as §1

[6] = compound: CN1C2=C(C3=C1C(=O)N(N=C3)CC4=CC(=CC=C4)N)SC(=C2)S(=O)C
Summary of the method: as §1

[7] = compound: CN1CCC(CNc2ccc3ncc(-c4cccc(OC(F)(F)F)c4)n3n2)CC1
Summary of the method: as §1

saracatinib = compound: CN1CCN(CCOc2cc(OC3CCOCC3)c3c(Nc4c(Cl)ccc5c4OCO5)ncnc3c2)CC1 [saracatinib]
Summary of the method: as §1

sotrastaurin = compound: CN1CCN(c2nc(C3=C(c4c[nH]c5ccccc45)C(=O)NC3=O)c3ccccc3n2)CC1 [sotrastaurin]
Summary of the method: as §1

alvocidib = compound: CN1CC[C@H](c2c(O)cc(O)c3c(=O)cc(-c4ccccc4Cl)oc23)[C@H](O)C1 [alvocidib]
Summary of the method: as §1

Tubastatin A = compound: CN1CCc2c(c3ccccc3n2Cc2ccc(C(=O)NO)cc2)C1 [Tubastatin A]
Summary of the method: as §1

[8] = compound: CNC(=O)C1=CC=CC=C1NC2=NC(=NC=C2Cl)NC3=C(C=C(C=C3)N4CCOCC4)OC
Summary of the method: as §1

defactinib = compound: CNC(=O)c1ccc(Nc2ncc(C(F)(F)F)c(NCc3nccnc3N(C)S(C)(=O)=O)n2)cc1 [defactinib]
Summary of the method: as §1

rucaparib = compound: CNCc1ccc(-c2[nH]c3cc(F)cc4c3c2CCNC4=O)cc1 [rucaparib]
Summary of the method: as §1

[9] = compound: CNc1nc(-c2ccc3c(N)n[nH]c3c2)cc(N2C[C@@H](C(=O)NC3CCCCC3)CC[C@H]2C)n1
Summary of the method: as §1

encorafenib = compound: COC(=O)N[C@@H](C)CNc1nccc(-c2cn(C(C)C)nc2-c2cc(Cl)cc(NS(C)(=O)=O)c2F)n1 [encorafenib]
Summary of the method: as §1

[10] = compound: COC(=O)[C@H](CCSC)NC(=O)C1=C(C=C(C=C1)NC[C@H](CS)N)C2=CC=CC=C2
Summary of the method: as §1

Measured: log2 fold change

GCLM (UniProt P48507)
Sequence of UniProt P48507 (P48507 whole entry, looked up): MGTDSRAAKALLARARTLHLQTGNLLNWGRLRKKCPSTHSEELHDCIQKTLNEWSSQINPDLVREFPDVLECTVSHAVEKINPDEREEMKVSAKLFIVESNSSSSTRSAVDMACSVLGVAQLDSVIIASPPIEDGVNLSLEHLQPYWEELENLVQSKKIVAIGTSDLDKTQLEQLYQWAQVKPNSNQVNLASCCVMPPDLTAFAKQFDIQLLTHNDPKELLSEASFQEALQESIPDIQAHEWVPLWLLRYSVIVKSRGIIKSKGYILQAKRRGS
inactive: [1] -0.183 | [2] 0.058 | epoxomicin 0.03 | [3] -0.049 | [4] -0.046 | [5] 0.042 | rosiglitazone 0.082 | [6] 0.03 | [7] -0.112 | saracatinib 0.012 | sotrastaurin -0.055 | alvocidib -0.126 | Tubastatin A 0.061 | [8] 0.155 | defactinib -0.151 | rucaparib 0.033 | [9] -0.045 | encorafenib 0.048 | [10] -0.042
active: volasertib -0.41

GNB2 (UniProt P62879)
Sequence of UniProt P62879 (P62879 whole entry, looked up): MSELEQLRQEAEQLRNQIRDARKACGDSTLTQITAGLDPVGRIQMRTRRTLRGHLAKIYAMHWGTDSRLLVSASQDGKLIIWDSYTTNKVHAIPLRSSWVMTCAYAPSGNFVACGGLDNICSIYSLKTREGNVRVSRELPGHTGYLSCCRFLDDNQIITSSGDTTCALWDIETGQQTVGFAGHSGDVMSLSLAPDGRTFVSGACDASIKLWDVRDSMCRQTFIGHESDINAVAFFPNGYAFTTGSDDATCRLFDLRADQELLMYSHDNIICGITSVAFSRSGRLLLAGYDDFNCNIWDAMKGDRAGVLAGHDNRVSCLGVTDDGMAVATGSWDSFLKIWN
inactive: [1] 0.122 | volasertib 0.103 | [2] 0.003 | epoxomicin 0.046 | [3] -0.01 | [4] -0.023 | [5] -0.042 | rosiglitazone -0.01 | [6] -0.079 | saracatinib -0.033 | sotrastaurin 0.019 | alvocidib 0.001 | Tubastatin A 0.015 | [8] -0.002 | defactinib -0.028 | rucaparib -0.004 | [9] 0.039 | encorafenib 0.005 | [10] -0.065
active: [7] 0.3

FANCD2 isoform 1 (UniProt Q9BXW9)
Sequence of UniProt Q9BXW9 (Q9BXW9 whole entry, looked up): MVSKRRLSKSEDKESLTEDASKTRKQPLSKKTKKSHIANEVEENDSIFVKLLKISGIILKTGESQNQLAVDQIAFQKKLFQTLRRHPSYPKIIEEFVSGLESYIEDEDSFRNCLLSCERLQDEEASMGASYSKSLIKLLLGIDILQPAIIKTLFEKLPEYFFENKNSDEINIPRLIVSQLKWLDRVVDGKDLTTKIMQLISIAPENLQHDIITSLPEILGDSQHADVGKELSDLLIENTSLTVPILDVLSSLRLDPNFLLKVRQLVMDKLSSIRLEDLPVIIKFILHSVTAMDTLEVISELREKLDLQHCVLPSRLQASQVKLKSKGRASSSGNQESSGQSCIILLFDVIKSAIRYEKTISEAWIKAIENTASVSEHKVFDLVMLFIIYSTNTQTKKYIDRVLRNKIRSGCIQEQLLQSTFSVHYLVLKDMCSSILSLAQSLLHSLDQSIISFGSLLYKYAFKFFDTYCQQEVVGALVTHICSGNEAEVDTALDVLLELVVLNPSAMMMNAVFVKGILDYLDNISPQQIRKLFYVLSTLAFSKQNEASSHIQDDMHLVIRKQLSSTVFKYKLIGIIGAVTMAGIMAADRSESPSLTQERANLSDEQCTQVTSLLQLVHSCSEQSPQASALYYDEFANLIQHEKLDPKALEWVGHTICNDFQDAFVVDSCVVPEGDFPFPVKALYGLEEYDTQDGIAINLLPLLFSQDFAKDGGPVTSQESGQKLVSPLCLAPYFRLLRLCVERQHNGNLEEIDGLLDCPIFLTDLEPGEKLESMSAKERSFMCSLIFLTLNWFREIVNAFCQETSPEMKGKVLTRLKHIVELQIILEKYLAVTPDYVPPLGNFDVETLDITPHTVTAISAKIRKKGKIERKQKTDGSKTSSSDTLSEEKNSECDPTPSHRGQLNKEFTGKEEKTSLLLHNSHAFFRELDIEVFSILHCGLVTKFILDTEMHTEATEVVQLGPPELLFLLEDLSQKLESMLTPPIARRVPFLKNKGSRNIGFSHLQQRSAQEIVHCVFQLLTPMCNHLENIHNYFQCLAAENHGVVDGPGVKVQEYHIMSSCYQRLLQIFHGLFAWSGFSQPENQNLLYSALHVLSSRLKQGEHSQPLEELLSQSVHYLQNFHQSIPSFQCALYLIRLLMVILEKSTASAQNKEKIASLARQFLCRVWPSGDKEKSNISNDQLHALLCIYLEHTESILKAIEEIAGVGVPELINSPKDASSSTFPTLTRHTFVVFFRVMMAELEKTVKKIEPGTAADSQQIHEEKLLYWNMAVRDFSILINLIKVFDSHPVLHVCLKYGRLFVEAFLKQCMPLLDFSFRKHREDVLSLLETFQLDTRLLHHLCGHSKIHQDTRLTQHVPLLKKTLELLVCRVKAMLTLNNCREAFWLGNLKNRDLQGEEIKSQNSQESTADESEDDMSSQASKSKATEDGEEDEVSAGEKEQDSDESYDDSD
inactive: [1] -0.229 | volasertib -0.251 | [2] 0.118 | epoxomicin -0.307 | [3] -0.04 | [4] -0.055 | [5] 0.026 | rosiglitazone 0.062 | [6] -0.009 | [7] -0.233 | saracatinib -0.038 | sotrastaurin 0.017 | alvocidib -0.102 | Tubastatin A -0.053 | [8] -0.126 | defactinib -0.145 | rucaparib 0.051 | [9] 0.028 | encorafenib 0.009 | [10] -0.029

GLRX3 (UniProt O76003)
Sequence of UniProt O76003 (O76003 whole entry, looked up): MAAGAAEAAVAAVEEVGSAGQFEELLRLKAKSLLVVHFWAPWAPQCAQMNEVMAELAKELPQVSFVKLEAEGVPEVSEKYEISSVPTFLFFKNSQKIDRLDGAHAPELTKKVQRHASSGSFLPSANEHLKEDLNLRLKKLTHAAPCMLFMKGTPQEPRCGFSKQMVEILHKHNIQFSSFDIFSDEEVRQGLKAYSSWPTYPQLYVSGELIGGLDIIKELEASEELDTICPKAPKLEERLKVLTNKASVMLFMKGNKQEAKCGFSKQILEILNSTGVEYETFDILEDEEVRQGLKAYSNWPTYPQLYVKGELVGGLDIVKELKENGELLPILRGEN
inactive: [1] -0.164 | [2] 0.066 | epoxomicin 0.018 | [3] 0.027 | [4] -0.025 | [5] -0.011 | rosiglitazone 0.014 | [6] -0.03 | [7] -0.03 | saracatinib -0.017 | sotrastaurin -0.066 | alvocidib -0.071 | Tubastatin A 0.015 | [8] 0.053 | defactinib -0.091 | rucaparib -0.063 | [9] -0.023 | encorafenib 0.029 | [10] -0.03
active: volasertib -0.331

FERMT3 (UniProt Q86UX7)
Sequence of UniProt Q86UX7 (Q86UX7 whole entry, looked up): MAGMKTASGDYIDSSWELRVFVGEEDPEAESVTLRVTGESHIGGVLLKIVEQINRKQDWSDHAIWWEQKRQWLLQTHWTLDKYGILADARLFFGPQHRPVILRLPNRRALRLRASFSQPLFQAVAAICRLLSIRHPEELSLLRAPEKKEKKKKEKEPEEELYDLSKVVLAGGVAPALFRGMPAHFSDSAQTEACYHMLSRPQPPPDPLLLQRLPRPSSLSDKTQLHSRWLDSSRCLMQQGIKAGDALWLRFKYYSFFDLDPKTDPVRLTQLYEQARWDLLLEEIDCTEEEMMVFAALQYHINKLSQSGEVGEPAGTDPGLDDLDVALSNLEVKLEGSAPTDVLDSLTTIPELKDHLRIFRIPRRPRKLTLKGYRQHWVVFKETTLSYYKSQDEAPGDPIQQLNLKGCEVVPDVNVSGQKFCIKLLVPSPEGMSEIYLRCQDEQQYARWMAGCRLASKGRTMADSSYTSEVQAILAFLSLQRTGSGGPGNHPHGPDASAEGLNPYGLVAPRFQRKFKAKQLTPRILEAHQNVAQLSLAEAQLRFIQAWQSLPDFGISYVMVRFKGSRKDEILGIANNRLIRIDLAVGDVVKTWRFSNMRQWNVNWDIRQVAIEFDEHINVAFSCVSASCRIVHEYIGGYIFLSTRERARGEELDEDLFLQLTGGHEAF
active: volasertib -0.262
inactive: [1] -0.07 | [2] 0.053 | epoxomicin 0.019 | [3] -0.018 | [4] -0.04 | [5] 0.045 | rosiglitazone 0.059 | [6] -0.021 | [7] -0.149 | saracatinib 0.019 | sotrastaurin -0.016 | alvocidib -0.055 | Tubastatin A -0.003 | [8] 0.008 | defactinib -0.069 | rucaparib -0.003 | [9] 0.036 | encorafenib 0.063 | [10] -0.03

IFI30 (UniProt P13284)
active: [1] -0.443 | volasertib -0.436 | [7] -0.448
inactive: [2] 0.038 | epoxomicin -0.014 | [3] -0.096 | [4] -0.098 | [5] -0.021 | rosiglitazone -0.061 | [6] -0.06 | saracatinib 0.224 | sotrastaurin 0.063 | alvocidib -0.003 | Tubastatin A -0.028 | [8] -0.02 | defactinib -0.048 | rucaparib 0.006 | [9] 0.144 | encorafenib 0.009 | [10] 0.042

HEXA (UniProt P06865)
Sequence of UniProt P06865 (P06865 whole entry, looked up): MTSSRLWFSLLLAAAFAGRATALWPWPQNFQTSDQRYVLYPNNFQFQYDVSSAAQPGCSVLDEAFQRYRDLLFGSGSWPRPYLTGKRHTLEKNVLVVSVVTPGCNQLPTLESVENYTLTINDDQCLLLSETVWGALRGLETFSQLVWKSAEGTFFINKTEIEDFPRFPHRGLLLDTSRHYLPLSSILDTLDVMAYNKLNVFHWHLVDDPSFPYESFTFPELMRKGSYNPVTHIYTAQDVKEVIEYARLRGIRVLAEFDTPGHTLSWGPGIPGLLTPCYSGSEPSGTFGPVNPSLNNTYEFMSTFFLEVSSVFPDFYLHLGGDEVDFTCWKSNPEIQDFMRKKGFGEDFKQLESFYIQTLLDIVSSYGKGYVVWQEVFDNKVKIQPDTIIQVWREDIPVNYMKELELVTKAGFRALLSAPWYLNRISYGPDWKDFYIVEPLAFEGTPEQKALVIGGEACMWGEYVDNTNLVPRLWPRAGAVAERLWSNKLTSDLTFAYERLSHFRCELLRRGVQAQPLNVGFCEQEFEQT
inactive: [2] -0.028 | epoxomicin -0.012 | [3] 0.022 | [4] -0.002 | [5] -0.021 | rosiglitazone 0 | [6] -0.02 | saracatinib 0.031 | sotrastaurin 0.098 | alvocidib 0.005 | Tubastatin A -0.145 | [8] -0.012 | defactinib -0.008 | rucaparib -0.07 | [9] -0.018 | encorafenib 0.003 | [10] 0.016
active: [1] -0.423 | volasertib -0.479 | [7] -0.63

GLCCI1 (UniProt Q86VQ1)
Sequence of UniProt Q86VQ1 (Q86VQ1 whole entry, looked up): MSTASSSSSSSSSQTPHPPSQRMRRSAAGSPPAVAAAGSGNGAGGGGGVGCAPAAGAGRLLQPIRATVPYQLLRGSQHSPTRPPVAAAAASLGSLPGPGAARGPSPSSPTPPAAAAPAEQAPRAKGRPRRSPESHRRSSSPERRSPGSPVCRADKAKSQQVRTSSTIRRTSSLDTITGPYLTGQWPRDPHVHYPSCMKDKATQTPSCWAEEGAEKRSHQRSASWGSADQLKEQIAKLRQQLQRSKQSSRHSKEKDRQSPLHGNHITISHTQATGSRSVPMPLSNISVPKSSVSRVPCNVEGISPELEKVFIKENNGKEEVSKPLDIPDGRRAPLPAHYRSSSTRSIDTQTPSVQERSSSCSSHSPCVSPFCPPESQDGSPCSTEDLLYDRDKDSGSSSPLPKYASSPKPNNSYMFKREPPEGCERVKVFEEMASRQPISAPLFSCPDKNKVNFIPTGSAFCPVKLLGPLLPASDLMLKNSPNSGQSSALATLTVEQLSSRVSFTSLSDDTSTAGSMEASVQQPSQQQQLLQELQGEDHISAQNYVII
active: [7] -0.328
inactive: [1] -0.048 | volasertib 0.108 | [2] 0.15 | epoxomicin -0.022 | [3] 0.087 | [4] 0.088 | [5] -0.035 | rosiglitazone -0.053 | [6] -0.023 | saracatinib -0.017 | sotrastaurin -0.016 | alvocidib 0.002 | Tubastatin A 0.082 | [8] -0.057 | defactinib -0.072 | rucaparib 0.087 | [9] -0.063 | encorafenib 0.026 | [10] -0.051
